FMDV inh: antivirals against foot and mouth disease virus | Potency, µM (top dose mostly 57.9 µM), for inactives: at the highest dose activity change, negative = inhibition, hits mostly inhibitors | actives 1.2% (n = 410,000) | AID 1159524 | FMDV antiviral cell-based qHTS; calls by dose curve; tested in HEK293T cells; note: read-out not given here; potency is the fitted concentration of half-maximal effect; % is set by controls: 0 for no effect and ±100 for the full control effect; nearly all actives have a fitted effect of over 45% in size
LASV entry inh: Lassa virus entry inhibition. Lassa virus pseudotype entry inhibition, cell reporter. Potency, µM (series often up to 37.9 µM), for the others: at the top dose activity change, negative = inhibition, actives largely listed as inhibitors. actives 1.2% (n = 300,000); calls by dose curve; tested in HEK293 cells; note: potency is the fitted concentration of half-maximal effect; % is set by controls: 0 for no effect and ±100 for the full control effect; nearly all actives have a fitted effect of over 50% in size
Marburg entry inh: blocks Marburg virus binding to or entry into cells. Marburg virus pseudotyped entry inhibition, cell reporter. Potency, µM (series often up to 37.8 µM), without a hit: at the highest dose activity change, negative = inhibition, most hits filed as inhibitors. actives 1.8% (n = 300,000). AID 540276; calls by dose curve; tested in HEK293 cells; note: potency is the fitted concentration of half-maximal effect; % is set by controls: 0 for no effect and ±100 for the full control effect
Shiga toxin inh: inhibitors of Shiga toxin in Vero cells. Vero cells, Shiga toxin protein synthesis inhibition reporter. inhibition, % at 38.7 µM. actives 9.2% (n = 290,000); in the data active = inhibition mostly above about 28%, no sharp cut-off; inactive = mostly below about 43%; note: 0% is about no effect
CHX counter: counter-screen hit for Shiga toxin inhibitors, cycloheximide | cell reporter, cycloheximide protein synthesis inhibition counterscreen | max response, % | actives 12% (n = 300,000); in the data active = max response mostly above about 13%, no sharp cut-off; inactive = mostly below about 14%; note: read at 38.3 µM for the half of the compounds with a filed dose; 0% is about no effect
HCV inhibitor: inhibitors of hepatitis C virus infection. Huh7.5.1 HCVcc-Cre infection, luciferase reporter, 44 h. Potency, µM (doses to about 41.8 µM), for the others: at the highest dose activity change, negative = inhibition, hits mostly inhibitors. actives 3.4% (n = 340,000); active = well fitted inhibition curve with a large enough effect; inconclusive = small, poorly fitted or top-dose-only effect, or another doubt; inactive = no such curve, though single readings can be large or run the other way; note: potency is the fitted concentration of half-maximal effect; % is set by controls: 0 for no effect and ±100 for the full control effect
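Luciferase read-out (15 sec integration) after a 15 min room-temperature substrate step quantifies HCVcc-Cre infection. Cells, 1,000 per well, had compound added 4 h post-plating, then virus at ~0.5 moi, and were cultured 44 h.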
* marks the source's active call; other numbers are inactive results; [ ] = another dose, or the depositor's remark. Hits are enriched below; roughly 13% of the tested compounds scored in any of these assays.

Screening Cc1ccc(-c2nnc(NC(=O)c3ccco3)s2)cc1 returned FMDV inh 0.0%, LASV entry inh inconclusive, Marburg entry inh 22.9%[46.1 µM], Shiga toxin inh 96.5*, CHX counter 27.9* and HCV inhibitor 5.5%.
CC(C)(C)NCCOCCOc1ccccc1-c1ccccc1 was read as FMDV inh -6.5%, LASV entry inh inconclusive, Marburg entry inh inconclusive, Shiga toxin inh 1.2, CHX counter -5.0 and HCV inhibitor -21.1%.
CCOc1ccccc1OCC(=O)Nc1nc2ccccc2[nH]1 was read as FMDV inh 13.5%, Marburg entry inh 1.9%[46.1 µM], Shiga toxin inh 51.6*, CHX counter 22.4* and HCV inhibitor 20.3%.
Screening Cc1ccc(C(=O)NC(=S)Nc2ccc(N3CCOCC3)cc2)c(C)c1 returned FMDV inh -15.2%, LASV entry inh inconclusive, Marburg entry inh inconclusive, Shiga toxin inh 7.4, CHX counter 8.3 and HCV inhibitor -14.2%.
Screening O=C(Nc1nc(-c2ccc3c(c2)OCCO3)cs1)c1ccc(S(=O)(=O)N2CCCCC2)cc1 returned LASV entry inh inconclusive, Marburg entry inh inconclusive, Shiga toxin inh 3.4, CHX counter -2.1 and HCV inhibitor inconclusive.
`NC(=O)c1ccsc1NC(=O)CSc1ccccc1F` gave LASV entry inh 19.7%, Marburg entry inh 17.7%, Shiga toxin inh 175.1, CHX counter 36.1* and HCV inhibitor -6.1%.
`O=C(Oc1ccc(Br)cc1C(=O)/C=C/c1ccccc1F)c1ccco1` gave FMDV inh inconclusive, LASV entry inh inconclusive, Marburg entry inh inconclusive and HCV inhibitor 10µM*.
Screening COC(C(=O)N1CCC(n2nccc2NC(=O)C2CC2)CC1)c1ccccc1 (stereo not given) returned FMDV inh 43.3%, LASV entry inh 23.3%[46.1 µM], Marburg entry inh 17.9%[46.1 µM], Shiga toxin inh 107.3*, CHX counter 40.8* and HCV inhibitor -5.2%.
N=C1C(c2nc3ccccc3[nH]2)=C(O)CN1C1CCCCC1 was read as FMDV inh 59.4%, LASV entry inh 14.8%, Marburg entry inh 17.2%, Shiga toxin inh 55.0*, CHX counter 30.6* and HCV inhibitor -2.5%.
Screening N#Cc1nc(-c2ccc(F)cc2)oc1NCc1ccccc1 returned FMDV inh 8.0%, Shiga toxin inh 45.4, CHX counter 16.7 and HCV inhibitor -18.2%.
Cn1nc(-c2ccccc2)nc1-c1ccccc1 was read as FMDV inh 67.7% and HCV inhibitor 0.0%.
`N/C(=N\OC(=O)Cc1cccs1)c1ccc(Cl)cc1` gave FMDV inh 69.6%, Shiga toxin inh 41.4*, CHX counter 31.4* and HCV inhibitor 8.1%.
For CC(C)(C)c1ccc(C2=CSC3=NCCN23)cc1 the results were FMDV inh -13.7%, LASV entry inh inconclusive, Marburg entry inh inconclusive, Shiga toxin inh -4.3, CHX counter -4.3 and HCV inhibitor -24.7%.
Screening CC(=O)c1ccc(NC(=O)c2ccc3snnc3c2)cc1 returned FMDV inh 26.4%, Shiga toxin inh 65.2*, CHX counter 50.0* and HCV inhibitor -6.9%.
Screening O=C(/C=C/Nc1ccc(F)cc1)c1ccc(Oc2ncccn2)cc1 returned FMDV inh 35.1%, LASV entry inh 8.3%, Marburg entry inh 11.3%, Shiga toxin inh 37.9, CHX counter 15.4* and HCV inhibitor -27.4%.
`NC(=O)c1ccc(NC(=S)NCc2ccco2)cc1` gave FMDV inh 21.8%, Shiga toxin inh 38.6, CHX counter 11.1* and HCV inhibitor 18.7%.
`O=c1[nH]c(/C=C\c2ccc(O)c(O)c2)nc(O)c1[N+](=O)[O-]` gave FMDV inh -16.5%, LASV entry inh inconclusive, Marburg entry inh -1.5%[46.1 µM], Shiga toxin inh -10.3, CHX counter 1.7 and HCV inhibitor 4.6%.
For Cc1cc(=O)oc2c3c(cc(OCC(=O)NC4CC4)c12)OC(C)(C)CC3 the results were FMDV inh -19.2%, Shiga toxin inh -4.0, CHX counter 0.7 and HCV inhibitor inconclusive.
`COc1ccc(NC(=S)c2ccncc2)cc1` gave FMDV inh -18.5%, LASV entry inh 3.6%, Marburg entry inh -3.3%, Shiga toxin inh 8.2, CHX counter -1.8 and HCV inhibitor -0.8%.
COc1cc(OC)c(N(C)S(=O)(=O)c2cccc(C(=O)OCC(=O)N(C)Cc3ccccc3)c2)cc1Cl was read as FMDV inh -3.4% and HCV inhibitor 11.2µM*.
Cc1ccc(CNC(=O)COC(=O)c2cc(=O)[nH]c3ccccc23)cc1 was read as FMDV inh -4.1% and HCV inhibitor 8.6%.
For COc1ccc(NC(=O)c2nc(C)c(C3(C)CC(c4ccccc4)=NO3)s2)cc1 (stereo not given) the results were FMDV inh -15.4%, Shiga toxin inh 22.3, CHX counter -0.8 and HCV inhibitor inconclusive.
`CC#C[C@]1(O)CC[C@H]2C3CCC4=CC(=O)CCC4=C3[C@@H](c3ccc(N(C)C)cc3)C[C@@]21C` (stereo not given in full) gave Marburg entry inh 10µM*.
Screening O=C(COc1ccccc1)Nc1nc2ccccc2[nH]1 returned FMDV inh 48.6%, LASV entry inh inconclusive, Marburg entry inh inconclusive, Shiga toxin inh 65.0*, CHX counter 45.5* and HCV inhibitor -11.7%.
Screening CCCCCc1nc2c(c3c1CCCC3)CCCC2 returned FMDV inh -28.5%, LASV entry inh -15.3%[46.1 µM], Marburg entry inh inconclusive, Shiga toxin inh -12.2, CHX counter -0.9 and HCV inhibitor inconclusive.
`COc1cccc(NC(=O)CSC2=C(C#N)C(c3ccco3)C3=C(CCCC3=O)N2)c1` (stereo not given) gave FMDV inh 13.9%, LASV entry inh 12.6µM*, Marburg entry inh -7.1%, Shiga toxin inh 92.4*, CHX counter 36.3* and HCV inhibitor inconclusive.
COc1ccc(N(Cc2cc3cccc(C)c3[nH]c2=O)S(=O)(=O)c2ccc(Cl)cc2)cc1 was read as FMDV inh -10.5%, Shiga toxin inh 13.6, CHX counter 1.5 and HCV inhibitor 1.7%.
CC(C)c1ccc(C2NC(C(=O)O)CS2)cc1 (stereo not given) was read as FMDV inh -22.9%, LASV entry inh 2.6%, Marburg entry inh 17.1%, Shiga toxin inh 0.6, CHX counter -2.7 and HCV inhibitor 11.6%.
Screening O=C(CCN1C(=O)C2C3CCC(C3)C2C1=O)Nc1ccc(Br)cc1 (stereo not given) returned FMDV inh 30.2%, LASV entry inh -4.1%, Marburg entry inh -10.1%, Shiga toxin inh -37.9, CHX counter 11.8* and HCV inhibitor -17.4%.
